Screening data from PubChem BioAssay.
EPAC2 agonist: activates human EPAC2 exchange factor; 0.079% of 360,000 active; Potency, µM (doses to about 154 µM), most hits filed as activators; EPAC2 activation, biochemical qHTS; response scale: 100% = 6.5 mM cAMP response; Q8WZA2; AID 720711; note: nearly all actives have a fitted effect of over 50% in size
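Compounds were added across a concentration range to EPAC2 (100 nM), RAP1B-BODIPY-GDP (250 nM) and GDP (50 uM). After 5 min at room temperature, fluorescence was recorded at 5-min intervals for 30 min.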
EPAC1 agonist: EPAC1 (human) agonism | O95398 | EPAC1 agonist qHTS, biochemical assay; response scale: 100% = response to 6.5 mM cAMP | Potency, µM (highest dose often 154 µM), most hits filed as activators | 0.073% of 360,000 active; note: nearly all actives have a fitted effect of over 60% in size
Target sequence (O95398 whole entry, looked up): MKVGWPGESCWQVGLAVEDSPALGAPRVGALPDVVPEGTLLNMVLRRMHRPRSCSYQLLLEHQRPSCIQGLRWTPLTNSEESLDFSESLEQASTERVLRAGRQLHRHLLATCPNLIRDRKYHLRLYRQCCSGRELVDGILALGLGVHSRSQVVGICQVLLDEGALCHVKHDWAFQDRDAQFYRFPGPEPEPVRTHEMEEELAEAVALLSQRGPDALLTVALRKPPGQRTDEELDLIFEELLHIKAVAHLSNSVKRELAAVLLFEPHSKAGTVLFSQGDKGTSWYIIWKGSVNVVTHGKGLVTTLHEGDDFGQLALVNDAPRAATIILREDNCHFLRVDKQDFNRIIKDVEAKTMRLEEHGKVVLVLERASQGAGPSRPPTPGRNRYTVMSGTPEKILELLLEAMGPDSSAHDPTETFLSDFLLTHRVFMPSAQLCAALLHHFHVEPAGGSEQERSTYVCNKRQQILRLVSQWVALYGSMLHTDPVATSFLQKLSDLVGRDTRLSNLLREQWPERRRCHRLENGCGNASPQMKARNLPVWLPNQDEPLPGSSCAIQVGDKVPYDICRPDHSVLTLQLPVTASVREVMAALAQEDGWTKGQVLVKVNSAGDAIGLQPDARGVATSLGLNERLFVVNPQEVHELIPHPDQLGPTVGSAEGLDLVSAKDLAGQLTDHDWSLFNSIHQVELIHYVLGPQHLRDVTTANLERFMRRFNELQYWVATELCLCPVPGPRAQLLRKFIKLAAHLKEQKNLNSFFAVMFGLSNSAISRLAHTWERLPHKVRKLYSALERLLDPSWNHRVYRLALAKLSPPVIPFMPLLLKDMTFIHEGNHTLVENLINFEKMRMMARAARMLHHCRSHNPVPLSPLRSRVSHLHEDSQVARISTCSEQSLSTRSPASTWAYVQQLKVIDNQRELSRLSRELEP
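Nucleotide exchange assay: 100 nM EPAC1 with 250 nM Rap1B loaded with BODIPY-GDP and 50 uM GDP, room temperature. Fluorescence (480/540 nm) read every 5 min for 30 min; signal change normalized to 6.5 mM cAMP as full agonist.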
EPAC1 antagonist: antagonists of human EPAC1; EPAC1 GEF assay, Rap1b-BODIPY-GDP exchange fluorescence; AID 720709; Potency, µM (highest dose often 115 µM), actives largely listed as inhibitors; 0.14% of 360,000 active; note: nearly all actives have a fitted effect of over 50% in size
USP1-UAF1 inh: inhibitors of human USP1/UAF1 deubiquitinase; O94782; recombinant USP1/UAF1, Ub-Rhodamine cleavage fluorescence; Potency, µM (doses to about 57.1 µM), hits mostly inhibitors; 0.23% of 390,000 active; note: nearly all actives have a fitted effect of over 60% in size
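1 nM enzyme complex + cpd, 15 min RT; start with Ub-Rho 150nM final; kinetic fluorescence ex 480/em 540, 6 reads q60 s. Buffer 50mM HEPES pH 7.8, 0.5mM EDTA, 0.1 mg/ml BSA, 1mM TCEP, 0.01% Tween-20.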
EPAC2 antag: blocks human EPAC2 exchange factor; Q8WZA2; EPAC2 GEF exchange of Rap1B-BODIPY-GDP, fluorescence; Potency, µM (doses to about 114 µM), most hits filed as inhibitors; 0.18% of 360,000 active; AID 720708; note: nearly all actives have a fitted effect of over 45% in size
A number is an active result; i = inactive; ? = inconclusive; nt = not tested or not shown. In the library only some 0.49% were active in any assay of this set; here they are far more common. Calls come from the whole dose curve; as a rule, active = well fitted curve in the direction sought with a large enough effect; inconclusive = small, poorly fitted or top-dose-only effect, or another doubt; inactive = no such curve, though single readings can be large; an effect the other way counts as inactive or inconclusive.

SMILES	EPAC2 agonist	EPAC1 agonist	EPAC1 antagonist	USP1-UAF1 inh	EPAC2 antag
CN(Cc1ccccc1)C(=O)CSc1nc(-c2ccc(F)cc2)cc(C(F)(F)F)n1	nt	nt	nt	i	nt
CC(=O)c1ccc(N2C(=O)C3C(C2=O)C(C(=O)c2ccc(Cl)cc2)N2CCCC32)cc1 (configuration not stated)	100µM	?	i	18µM	i
N=C1/C(=C\c2coc3ccccc3c2=O)C(=O)N=C2SC=CN12	112µM	89µM	i	28µM	i
COc1ccc(CCNc2nc(-c3ccc(OC)c(OC)c3)cc(C(F)(F)F)n2)cc1OC	nt	nt	nt	i	nt
Cc1ccc(S(=O)(=O)/N=C2\C=C(NS(=O)(=O)c3ccccc3)C(=O)c3ccccc32)cc1	i	i	?	17.8µM	?
CC1=CC(C)(C)N(C(=O)c2ccc(F)cc2)c2cc3c(cc21)OCO3	i	i	i	i	50µM
Oc1sc(C=Nc2ccc(F)cc2)c2ccccc12	i	i	i	31.6µM	i
CN1CCN(c2cc(N3CCN(C(=O)c4ccco4)CC3)c3c4c(onc24)-c2ccccc2C3=O)CC1	i	i	?	?	i
COc1ccc(-n2ncc3c(NCCCOC(C)C)ncnc32)cc1	nt	nt	nt	i	nt
CC1=CC2=NC(=O)/C(=C/c3coc4ccc(Cl)cc4c3=O)C(=N)N2O1	?	?	i	28µM	i
Cc1ccc(-c2n[nH]c3c2C(c2cccs2)N(c2ccc(Cl)cc2)C3=O)cc1 (configuration not stated)	nt	nt	nt	i	nt
O=C1C=C(N2CCCCC2)c2ccccc2C1=O	i	i	44.7µM	7.94µM	35.5µM
N#C/C(=C/C1=C(N2CCOCC2)C(=C/c2cccc([N+](=O)[O-])c2)/CC1)C(=O)Nc1ccccc1F	i	i	i	i	79µM
Cc1cc2ccccn2c1C(=O)c1ccc(Cl)cc1	i	i	i	i	?
O=C(c1ccc(Cl)cc1)C1C2C(=O)N(c3ccccc3)C(=O)C2C2CCCN21 (configuration not stated)	i	i	i	i	i
Nc1ncnc2c1nc(Sc1ccc(Cl)cc1)n2[C@@H]1O[C@@H]2COP(=O)(O)O[C@H]2[C@H]1O	?	?	?	i	2.8µM
COc1cc(OC)c(NC(=O)C(c2ccccc2)N2Cc3ccccc3C2=O)cc1Cl (configuration not stated)	nt	nt	nt	i	nt
CC1=NN(c2ccccc2)C(=O)/C1=C\c1ccc(Oc2ccc([N+](=O)[O-])cc2[N+](=O)[O-])cc1	i	i	79.4µM	?	i
CC(=O)Oc1ccc2c(c1)O/C(=C\c1ccncc1)C2=O	?	89µM	i	28µM	i
Cc1ccc(N2C(=O)[C@@H]3[C@H](C2=O)C2c4ccccc4C=CN2[C@@H]3C(=O)c2ccco2)c(C)c1 (some centres not stated)	i	i	?	3.98µM	i
COCCN(CCOC)Cc1c(O)ccc2c1O/C(=C\c1ccco1)C2=O	i	i	i	i	i
N#Cc1c(-c2ccc(F)cc2)cc(-c2ccccc2)nc1SCC(=O)NCC(=O)O	i	i	79µM	i	i
CCCCn1c(NC(=O)c2ccco2)c(S(=O)(=O)c2ccc(C)cc2)c2nc3ccccc3nc21	i	i	i	?	i
CC[C@H]1C(c2ccc(F)cc2)=NN(c2ccccc2)[C@@H]1CO	i	i	i	i	50µM
COCCN=c1scc(-c2ccco2)n1/N=C/c1ccc(O)c(O)c1O	i	i	18µM	?	i
SMILES	EPAC2 agonist	EPAC1 agonist	EPAC1 antagonist	USP1-UAF1 inh	EPAC2 antag
CCc1ccccc1NC(=O)CC1NCCNC1=O (configuration not stated)	nt	nt	nt	i	nt
OC[C@@H]1[C@@H](c2ccc(F)cc2)C(c2ccccc2)=NN1c1ccccc1	i	i	i	i	?
CSc1nc(N(C)CCO)c2sc3nc(-c4ccco4)c4c(c3c2n1)CCC4	i	i	44.7µM	?	i
O=C1C(=O)N(Cc2ccccc2)C(=O)N1CCN1C(=O)c2ccccc2C1=O	i	i	i	i	i
Cc1ccc(Sc2ccc(S(=O)(=O)Nc3ccc(C(=O)O)cc3)cc2)cc1C	i	i	70.8µM	i	?
CCN1CCN(c2cc(C)c3cc(NC(=O)/C=C/c4ccc(OCCC(C)C)cc4)ccc3n2)CC1	nt	nt	nt	i	nt
Cc1ccc(C)n1-c1c(C(=O)NCCCN2CCN(c3ccc(F)cc3)CC2)sc2ncccc12	nt	nt	nt	i	nt
COc1ccc(C(CC(=O)N2CCOCC2)c2c(OC)cc(OC)c3c(-c4ccccc4)cc(=O)oc23)cc1 (configuration not stated)	i	i	i	i	50.1µM
CC(=O)/C(N=Nc1ccc(SC(F)F)cc1)=C(\C)O	i	i	i	i	i
CCN1CCN(Cc2nc3cc(NC(=O)c4ccccc4[N+](=O)[O-])ccc3n2CC)CC1	nt	nt	nt	i	nt
CCOc1ccc(-n2c(C)cc(C(=O)CCl)c2C)cc1	i	i	i	i	8.9µM
COc1cc(-c2c(CCO)sc3ccccc23)cc(OC)c1OC	i	i	i	nt	47.4µM
O=C(Nc1ccc(OCc2cc(=O)n3c4c(sc3n2)CCCC4)cc1)c1ccccc1	nt	nt	nt	i	nt
CC(=O)c1cccc(-c2ccc3c(=O)[nH]c(Nc4ccccc4)cc3c2)c1	i	i	50.1µM	3.16µM	i
CCOc1ccc(NC(=O)CSc2ncc3c(n2)-c2ccccc2N(C)S3(=O)=O)cc1	nt	nt	nt	i	nt
CCOC(=O)N1CCN(c2cc(NCCC(=O)O)c3c4c(onc24)-c2ccccc2C3=O)CC1	i	i	i	14.1µM	i
O=S(=O)(N=C1C=CC(=NS(=O)(=O)c2ccccc2)c2ccccc21)c1ccccc1	i	i	i	28.2µM	i
Cc1ccc(NC(=O)c2ccc3c(O)c(S(=O)(=O)c4ccc(Cl)cc4)c(=O)[nH]c3c2)cc1	nt	nt	nt	i	nt
COc1ccc(/C=C2\C(=O)NC(=O)c3ccccc32)cc1OC	i	i	?	1.78µM	i
Cc1cc(Oc2ccc(Br)cc2)nc(SCC(=O)c2ccccc2)n1	i	i	i	i	i
COc1ccc([N+](=O)[O-])cc1NC(=S)Nc1ccccc1	7.94µM	i	i	i	i
CCS(=O)(=O)N1CCCC(C(=O)NCCOC)C1 (configuration not stated)	nt	nt	nt	i	nt
COc1cccc(OCCOc2ccc(/C=C3\C(=N)N4N=C(S(C)(=O)=O)SC4=NC3=O)cc2OC)c1	i	i	70.8µM	i	i
CCOC(=O)c1ccccc1-c1csc(NS(=O)(=O)c2ccc(Cl)cc2)n1	i	i	79µM	i	i
O=C1CSC(=S)N1/N=C/c1cc(Br)c(O)c(Br)c1	i	i	i	17.8µM	i
CCN(CC)S(=O)(=O)c1ccc(Cl)c(OC)c1	i	i	i	i	i
O=C1C=CC(c2ccccc2)(c2ccccc2)CC1	i	i	i	i	45µM
COc1ccc2c(c1)c1c(c(=O)n(-c3ccc(C)cc3)c(=O)n1CC(=O)N1CCCC1)n2C	nt	nt	nt	i	nt
